Assay outcomes as filed in PubChem.
The list is not random: actives were taken first. Their share in the collection is about 3.4%.
GPR151 ag – activators of human GPR151, primary screen, cell-based, PathHunter beta-arrestin, luminescence. PathHunter beta-arrestin GPR151 cells. 650,000 compounds, 1% hits. G-protein coupled receptor 151 (Homo sapiens), Q8TDV0. AID 1508602, 2020. activation, % at 11.2 µM; in the data active means activation above about 4.9%
Target sequence (Q8TDV0 whole entry, looked up): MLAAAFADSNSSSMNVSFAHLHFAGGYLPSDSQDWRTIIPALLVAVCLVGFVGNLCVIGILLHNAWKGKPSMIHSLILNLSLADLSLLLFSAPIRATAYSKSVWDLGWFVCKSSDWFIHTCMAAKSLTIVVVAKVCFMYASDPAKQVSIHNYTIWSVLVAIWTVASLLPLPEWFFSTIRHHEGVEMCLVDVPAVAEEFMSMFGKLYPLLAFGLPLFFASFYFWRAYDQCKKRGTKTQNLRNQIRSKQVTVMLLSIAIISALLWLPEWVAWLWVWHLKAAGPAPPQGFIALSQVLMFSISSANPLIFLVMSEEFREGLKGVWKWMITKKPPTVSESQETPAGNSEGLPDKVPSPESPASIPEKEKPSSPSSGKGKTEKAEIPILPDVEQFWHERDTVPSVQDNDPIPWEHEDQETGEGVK
MITF inh – MITF inhibitors, primary screen, biochemical, AlphaScreen, human; inhibition, % at 2.6 µM; Microphthalmia-associated transcription factor (Homo sapiens), O75030; AID 1259374, 2018; 650,000 compounds, 0.91% hits; AlphaScreen MITF homodimerization, bead proximity signal; in the data active means inhibition above about 50%
TEAD-YAP inh – TEAD-YAP interaction inhibition, primary screen, TEAD-YAP interaction inhibitor project, luminescence, HEK-TIYL cells; 640,000 compounds, 1.4% hits; TEAD-Gal4/YAP UAS-luciferase luminescence; inhibition, % at 9.12 µM; in the data active means inhibition above about 32%
FBW7 activator – FBW7 E3 ligase activators, primary screen, biochemical, AlphaScreen, human. AlphaScreen FBW7–phospho-cyclin E peptide binding, activator screen. 650,000 compounds, 0.13% hits. F-box/WD repeat-containing protein 7 (Homo sapiens), Q969H0. normalized activity (activation), % at 26.1 µM. AID 1259310, 2017; in the data active means normalized activity above about 1.9%;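 further: purified mutant Fbw7 with reduced substrate affinity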
GPR151 conf act – GPR151 activators, triplicate retest, confirmation, cell-based, PathHunter beta-arrestin, luminescence. 6,700 tested, under 10 active. shares compounds with GPR151 ag. activation, % at 11.2 µM. GPR151 PathHunter beta-arrestin cells, 90 min; % of EA-reagent control over plate median. AID 1508609, 2020;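 active means mean percent activation across replicates above the confirmation screen cutoff of 4.91%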
GPR119 counter – GPR119 activators in beta-arrestin cells, counter-screen for GPR151 activator project, cell-based, PathHunter beta-arrestin, luminescence, triplicate | shares compounds with GPR151 ag | 90 min; 0 = compound-well median, 100 = enzyme-acceptor control | activation, % at 11.2 µM | 6,700 compounds, 0.3% hits;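 active means mean percent activation in the counterscreen above 29.09%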;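 further: counterscreen on off-target GPR119 to flag nonselective hits from the GPR151 activator screen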
Each line names hits and unclear results; the compound was inactive in the other large screens (follow-up assays come after a bar, where shown); ! = repeats disagree.

COc1ccc(CC(=O)NCc2ccc(C)cc2)cc1	none
O=S(=O)(c1ccccc1)N1CCCCC1	none
OCCC1CN(Cc2ccc3ncccc3c2)CCN1Cc1ccc(F)cc1 (stereo unspecified)	none
C(=N\Nc1nc2ccccc2[nH]1)/c1cccc(/C=N/Nc2nc3ccccc3[nH]2)c1	none
COc1ccc(NC2=C(C(C)=O)C(c3ccc(OC)cc3)C(C(C)=O)C(C)(O)C2)cc1 (stereo unspecified)	none
Cc1cc(NCc2ccccc2)nc(-c2ccccc2)n1	GPR151 ag 5.2 | GPR151 conf act inactive | GPR119 counter inactive
CCOc1ccc(N(CC)C(=O)C(=O)Nc2ccc3nc4n(c(=O)c3c2)CCCCC4)cc1	GPR151 ag 11.0 | GPR151 conf act inactive | GPR119 counter inactive
O=C(Nc1ccc2[nH]ncc2c1)[C@H]1CCN(C(=O)[C@@H](O)CSc2ccc(Br)cc2)C1	GPR151 ag 5.7 | GPR151 conf act inactive | GPR119 counter inactive
CC1(c2ccc3c(c2)OCCO3)NC(=O)N(Cc2cc(=O)oc3cc4c(cc23)CCC4)C1=O (stereo unspecified)	GPR151 ag 6.7 | GPR151 conf act inactive | GPR119 counter inactive
CC(=O)c1c(C)[nH]c(C(=O)OC2CCCCC2=O)c1C (stereo unspecified)	none
Cn1c(=O)c2c(nc(NCCOCCO)n2Cc2ccc(Cl)c(Cl)c2)n(C)c1=O	GPR151 ag 5.2 | GPR151 conf act inactive | GPR119 counter inactive
NS(=O)(=O)c1ccc(CCNC(=O)C(=O)Nc2ccccc2F)cc1	GPR151 ag 7.1 | GPR151 conf act inactive | GPR119 counter inactive
Cc1cccn2c(CN3CCN(c4ccncc4)CC3)c(C(=O)N3CCCCC3)nc12	GPR151 ag 5.2 | GPR151 conf act inactive | GPR119 counter inactive
CCCn1c(=NC(=O)C(C)(C)C)c(C(=O)OCC)cc2c(=O)n3ccccc3nc21	none
CCOc1ccc(C2Nc3ccccc3-c3nnc(SCc4ccccc4F)nc3O2)cc1OC (stereo unspecified)	GPR151 ag 5.8 | GPR151 conf act inactive | GPR119 counter inactive
Cc1nnsc1C(=O)N(C)c1ccccc1	GPR151 ag 8.2 | GPR151 conf act inactive | GPR119 counter inactive
COc1ccc(C2/C(=C(\O)c3ccccc3)C(=O)C(=O)N2c2nc3ccccc3s2)cc1OC (stereo unspecified)	none
CC(C)NC(=O)c1ccc(C(=O)C(F)(F)F)cc1	GPR151 ag 5.6 | GPR151 conf act inactive | GPR119 counter inactive
Oc1oc(-c2ccccc2Br)nc1C=Nc1ccccc1Cl	GPR151 ag 5.0 | GPR151 conf act inactive | GPR119 counter inactive
O=C(NCC(c1ccc2c(c1)OCO2)N1CCN(c2ccccc2F)CC1)c1cnccn1 (stereo unspecified)	GPR151 ag 5.5 | GPR151 conf act inactive | GPR119 counter inactive
CC(C)c1ccc(NC(=O)c2cc(S(=O)(=O)NCCc3ccccc3)ccc2F)cc1	GPR151 ag 5.8 | GPR151 conf act inactive | GPR119 counter inactive
Cc1ccccc1CN1CCc2c(O)cccc2C1=O	none
Cc1cc(NCCN2CCOCC2)nc(Cl)n1	GPR151 ag 6.2 | GPR151 conf act inactive | GPR119 counter inactive
CCOC(=O)c1cnc2ccccc2c1Nc1ccc(O)cc1	none
Cn1c(=O)[nH]c(=O)c2c1[nH]c(=S)n2CC(=O)c1ccccc1	none
Cc1ccccc1CSc1nc(=O)n(CCCO)c2c1CCCC2	none
Cc1ncn(-c2ccc(Nc3nccc(-c4cc(F)cc(-c5ccnn5C)c4)n3)cc2)n1	none
CCC(C)NCc1c(C(=O)O)n(Cc2cccc(C)c2)c2ccccc12 (stereo unspecified)	none
COc1cc(CNc2ccc3ncc(-c4cccc(O)c4)n3n2)cc(OC)c1OC	none
COc1cccc(-c2cc(C(=O)N3CCOCC3)c3ccccc3n2)c1	none
COc1ccc(C(=O)N2CCN(Cc3ccc4ccccc4c3)CC2)cc1	GPR151 ag 7.7, TEAD-YAP inh 36 | GPR151 conf act inactive | GPR119 counter inactive
CCOC(=O)C1CCN(C(=O)COc2ccc(C)cc2)CC1	none
Cc1cc(C(=O)CCl)c(C)n1Cc1cccs1	none
Cc1ccc(SCC(=O)O/N=C(\N)c2cccc([N+](=O)[O-])c2)cc1	GPR151 ag 5.2 | GPR151 conf act inactive | GPR119 counter inactive
